# Bioassay records as filed in PubChem BioAssay.
# JMJD2A Tudor: inhibitors of human JMJD2A Tudor domain. Potency, µM (top dose mostly 114 µM), without a hit: top-dose activity change, negative = inhibition, usual class: inhibitors. 390,000 compounds, 4.4% hits. O75164. AlphaScreen JMJD2A-Tudor / H3K4me3 peptide binding; also: % is scaled to controls: 0 for no effect and ±100 for the full control effect; nearly all actives have a fitted effect of over 50% in size
# HP1b chromo inh: inhibitors of HP1-beta chromodomain binding to methylated histone tails. P83916. AlphaScreen HP1-beta / biotin-H3K9me3 peptide binding. Potency, µM (highest dose often 114 µM), for the others: top-dose activity change, negative = inhibition, hits mostly inhibitors. 390,000 compounds, 0.56% hits. AID 540317; also: nearly all actives have a fitted effect of over 70% in size
#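 Compound inhibition of the preformed complex between 50 nM HP1-beta and 50 nM biotinylated H3K9me3 peptide was read by AlphaScreen. Buffer was PBS pH 7.4 with 0.01% Tween-20. Incubations ran 30 min at room temperature, with 10 ug/mL donor/acceptor beads.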
# GLS inhibitor: blocks human kidney-isoform glutaminase activity. O94925. GLS enzymatic activity, qHTS titration. Potency, µM (series often up to 45.5 µM), inactives show at the highest dose activity change, negative = inhibition, hits mostly inhibitors. 410,000 compounds, 0.21% hits. AID 624170; also: % is scaled to controls: 0 for no effect and ±100 for the full control effect
# Target sequence (O94925 whole entry, looked up, canonical isoform): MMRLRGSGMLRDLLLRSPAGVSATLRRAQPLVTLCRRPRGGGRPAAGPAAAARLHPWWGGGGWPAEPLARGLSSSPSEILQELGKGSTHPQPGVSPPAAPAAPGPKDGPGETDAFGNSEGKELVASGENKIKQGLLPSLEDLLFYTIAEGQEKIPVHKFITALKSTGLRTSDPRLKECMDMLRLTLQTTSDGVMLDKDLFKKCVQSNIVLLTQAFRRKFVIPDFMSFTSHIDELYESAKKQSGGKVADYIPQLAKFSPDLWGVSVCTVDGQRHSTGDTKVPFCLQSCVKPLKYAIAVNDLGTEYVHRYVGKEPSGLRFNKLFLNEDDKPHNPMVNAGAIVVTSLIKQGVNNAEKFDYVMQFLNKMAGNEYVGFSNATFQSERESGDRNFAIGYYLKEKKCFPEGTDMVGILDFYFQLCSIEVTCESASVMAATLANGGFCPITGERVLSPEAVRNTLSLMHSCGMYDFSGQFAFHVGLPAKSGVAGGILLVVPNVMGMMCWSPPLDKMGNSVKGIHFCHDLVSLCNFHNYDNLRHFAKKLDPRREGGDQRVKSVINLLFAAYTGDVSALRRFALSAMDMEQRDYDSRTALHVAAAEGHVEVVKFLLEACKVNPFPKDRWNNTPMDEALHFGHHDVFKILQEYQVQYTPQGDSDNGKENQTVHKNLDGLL
#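 Compounds were pin-transferred onto hKGA, after which L-glutamine (1 mM solution) and a detection mix of glutamate oxidase, HRP and Amplex Red were added. Initial and 30 min RT fluorescence reads were collected.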
# G9a inh: G9a (human) methyltransferase inhibition; Q96KQ7; G9a H3K9 monomethylation, AlphaScreen, 2 h; Potency, µM (series often up to 102 µM), for inactives: at the top dose activity, negative = inhibition, actives largely listed as inhibitors; 350,000 compounds, 8.8% hits; AID 504332; also: % is scaled to controls: 0 for no effect and ±100 for the full control effect; nearly all actives have a fitted effect of over 75% in size
#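 AlphaScreen read-out: biotin-H3K9 peptide (500 nM) methylation by 20 nM enzyme with 20 uM SAM, 2 h at room temperature after 15 min compound preincubation; anti-monomethyl H3K9 antibody plus donor/acceptor beads, 10 min dark.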
# BAZ2B block: blocks human BAZ2B; Potency, µM (series often up to 114 µM), for inactives: top-dose activity change, negative = inhibition, actives largely listed as inhibitors; AlphaScreen BAZ2B-H3K14Ac peptide displacement; AID 504333; 360,000 compounds, 4.4% hits; also: % is scaled to controls: 0 for no effect and ±100 for the full control effect; nearly all actives have a fitted effect of over 60% in size
#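 In this displacement format the biotinylated H3(5-23) peptide acetylated at Lys14 serves as ligand at 50 nM, with BAZ2B at 50 nM in PBS pH 7.4 containing 0.01% Tween-20. Donor and acceptor beads are 10 ug/mL final.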
# * = called active by the depositor; u = inconclusive; x = no result shown; [ ] = another dose, or the depositor's remark. Only some compounds are listed: those with a hit (about 10% of all), similar ones and a draw of the others. Calls follow the shape of the dose curve; as a rule, active = well fitted curve in the direction sought with a large enough effect; inconclusive = small, poorly fitted or top-dose-only effect, or another doubt; inactive = no such curve, though single readings can be large; an effect the other way counts as inactive or inconclusive. Potency is read from the fitted curve at half-maximal effect.
SMILES,JMJD2A Tudor,HP1b chromo inh,GLS inhibitor,G9a inh,BAZ2B block
O=C(CCCn1c(=O)c2cccn2c2ccccc21)Nc1cccc(Cl)c1,-36%,-9%,0%,-45%[59 µM],u
CC1(C)Cc2ccccc2C(/C(=N\Nc2cccc(Cl)c2)C(N)=O)=N1,35µM*,u,-15%,u,25µM*
CCOC(=O)c1c(C)[nH]c(C)c1S(=O)(=O)N1CCCC(C(=O)Nc2ccc(C)c(N(C)C)c2)C1 (stereo not drawn),-31%,10%,11%,-33%[59 µM],u
O=C(O)c1ccc(-c2nc(-c3ccccc3)c(-c3ccccc3)[nH]2)cc1,79µM*,40µM*,-11%,-2%[59 µM],u
O=C(CCS(=O)(=O)c1ccc2c(c1)NC(=O)CS2)NCCc1ccc(Cl)cc1,16µM*,13%,3%,10%,-18%
CC(=O)Cn1nnc2sc3c(c2c1=O)CCC(C(C)(C)C)C3 (stereo not drawn),-29%,17%,-3%,-5%,-20%
Cc1[nH]c(=S)n(CC2CCCO2)c1C (stereo not drawn),28µM*,-16%,23%,u,0%
CC(O)CN(C)C (stereo not drawn),x,x,1%,-28%[12.7 µM],x
CCSc1nc2c([nH]1)c(=O)n(C)c(=S)n2C,5µM*,u,2%,x,x
CCC(=O)Nc1ccc2c(c1)ncn2-c1ccc(OC)cc1,-6%,25%,1%,-42%[59 µM],-21%
Cc1ccc(S(=O)(=O)NCC2CCC(C(=O)NCCc3ccc(Cl)cc3)CC2)cc1 (stereo not drawn),-15%,25%,-5%,-1%[59 µM],4%
Cc1ccc(-c2nnc(-c3ccccc3)c(-c3ccccc3)n2)cc1,-10%,35%,0%,u,-14%
Cc1ccc(/C(O)=C2/C(=O)C(=O)N(c3ccccn3)C2c2ccc([N+](=O)[O-])cc2)cc1 (stereo not drawn),-32%,6%,8%,71µM*,4%
CC(C)NC(=O)NC(=O)COc1ncnc2sccc12,u,u,42%,50µM*,52%
Cc1ccc(CN(Cc2ccccc2)C(=S)NCC(=O)NCc2cccnc2)o1,u,1%,1%,28µM*,-25%
O=C1ON=C(c2ccccc2)/C1=C/c1ccc(O)cc1,-5%,36%,38%,50µM*,-13%
Cc1cc(NC(=O)CN2CCc3ccccc3C2)nc2c1c(=O)oc1ccccc12,-22%,39%,u,28µM*,-5%
Cc1ccc(C2=NOC(=O)/C2=C\c2ccccc2)cc1,-12%,40%,21%,x,x
S=C(NCCCCN(Cc1ccc(Cl)cc1)c1ccc(Br)cn1)NCCCc1cnc[nH]1,45µM*,25µM*,3%,x,x
CC(=O)c1ccc(-c2cnc3c(NC=O)cc(-c4ccccc4Oc4ccccc4)cn23)cc1,x,x,-24%,x,x
Cc1c(-c2n[nH]c(=S)n2-c2ccc(C(F)(F)F)cc2)nnn1-c1ccccc1,u,-6%,20%,10µM*,-2%
CCOC(=O)C1(C#N)Cc2ccccc2C1,10%,37%,0%,x,x
Oc1oc(-c2ccccc2)nc1C=Nc1ccccc1,89µM*,7%,14%,u,-12%
Cc1cc(C)c(NC(=O)CN2CCN3CCCC3C2)c(C)c1 (stereo not drawn),-10%,18%,10%,11µM*,-6%
CCCCOP(=O)(c1ccc(N(C)C)cc1)C(O)c1ccc(N(C)C)cc1 (stereo not drawn),5µM*,-4%,15%,2.2µM*,u
SMILES,JMJD2A Tudor,HP1b chromo inh,GLS inhibitor,G9a inh,BAZ2B block
COCCN(C(=O)COC(=O)c1cc2c(s1)CCC2)c1c(N)n(Cc2ccccc2)c(=O)[nH]c1=O,8.9µM*,-95%,10µM*,10µM*,8.9µM*
COc1ccccc1CNC(=O)c1cc2cc(C)ccc2n1C,0%,48%,-1%,5%[59 µM],-10%
O=c1c2ccccc2sn1-c1cc(S(=O)(=O)N2CCOCC2)ccc1N1CCCCC1,13µM*,u,x,x,x
COc1cc(F)c(S(=O)(=O)N2CCN(S(=O)(=O)c3cccc(N)c3)CC2)c(F)c1,-1%,x,x,x,x
CC(C)(C)OC(=O)N1CCC[C@H]1c1nnc(SCc2ccccc2F)o1,3%,53%,10%,50µM*,4%
O=C1CCc2cc(S(=O)(=O)Nc3ccncc3)ccc2N1,-24%,x,x,x,x
COc1ccc(OC)c(NC(=S)N2CCN(C/C=C/c3ccccc3)CC2)c1,-21%[57.1 µM],u,3%,10%[12.7 µM],u
Cc1cccc(N2CCN(C(=O)CN3CCSc4ccccc43)CC2C)c1 (stereo not drawn),50µM*,-15%[57 µM],13%,-44%[59 µM],u
O=C(O)c1ccccc1Nc1cccc(OCc2ccc3ccccc3n2)c1,u,-6%,-3%,11µM*,45µM*
CC(C)(C)C(=O)COC(=O)CNC(=O)c1ccc(Oc2ccccc2)cc1,-13%,27%,-1%,-17%,-17%
Cc1cc(=O)c(C(=O)O)c(C)n1-c1ccccc1,-10%,12%,-11%,x,x
CCN(CC)c1ccc(/C=N/OCC(=O)N2CCCc3ccccc32)cc1,u,u,7%,40µM*,u
CCCCNC(=O)c1ccc(Cn2c(=S)[nH]c3c([nH]c4ccc(OC)cc43)c2=O)cc1,-32%,16%,-2%,-19%,-5%
O=C(O)[C@H](Cc1ccccc1)NC(=O)N1CCOCC1,0%,20%,6%,50µM*,-6%
CC(C)CSc1nnc2c(n1)[nH]c1ccccc12,-26%,26%,2%,13%,7%
O=C(CC1C(=O)NCCN1CC1CCCCC1)NCc1cc(F)ccc1F (stereo not drawn),11µM*,-13%,u,x,-3%
COc1ccc(S(=O)(=O)/N=C2\C=C(Nc3ccc(O)cc3)C(=O)c3ccccc32)cc1,5.6µM*,10µM*,8.9µM*,8.9µM*,8.9µM*
CC(C)(C)c1ccc(C2C(C(=O)c3ccco3)=C(O)C(=O)N2CC2CCCO2)cc1 (stereo not drawn),-18%,14%,-5%,-11%[59 µM],-9%
O=[N+]([O-])c1nn(-c2ccc3c(c2)OCCO3)n(O)c1=NC1CCCCCC1,22µM*,u,3%,13µM*,14µM*
O=C1NCCCC2c3cc(O)c4ccccc4c3OC12N1CCCCC1 (stereo not drawn),x,x,x,3.5µM*,u
COc1ccc(C(=O)CN2CCN(S(=O)(=O)c3ccc(C(C)C)cc3)CC2)cc1,-22%,17%,5%,-34%[59 µM],-18%
O=C(Nc1ccc(CN2CCOCC2)cc1)c1ccc(-c2cccc([N+](=O)[O-])c2)o1,-29%,-6%[57 µM],8%,-17%,-26%
